High-throughput results: PubChem BioAssay, National Center for Advancing Translational Sciences (NCATS)
HPGD inh – HPGD (human) dehydrogenase inhibition | P15428 | purified HPGD, NADH fluorescence kinetic, PGE2 substrate | Potency, µM, for the others: at the top dose activity change, negative = inhibition, actives largely listed as inhibitors | 4.3% of 150,000 active | AID 894; also: potency is read from the fitted curve at half-maximal effect
Target sequence (P15428 whole entry, looked up): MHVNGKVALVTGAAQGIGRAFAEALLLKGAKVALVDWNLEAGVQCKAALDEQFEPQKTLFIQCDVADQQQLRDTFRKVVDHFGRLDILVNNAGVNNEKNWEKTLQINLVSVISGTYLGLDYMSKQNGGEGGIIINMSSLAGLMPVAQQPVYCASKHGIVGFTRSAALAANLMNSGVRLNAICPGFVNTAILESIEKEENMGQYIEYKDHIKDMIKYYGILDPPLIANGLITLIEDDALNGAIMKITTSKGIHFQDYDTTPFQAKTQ
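20 nM HPGD preincubated 15 min at room temperature with compound in 50 mM Tris-HCl pH 8, 0.01% Tween 20. Started with 1 mM NAD+ and 30 uM prostaglandin E2; NADH fluorescence (360/450 nm) read 5 times over 30-s intervals, last minus first.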
ALDH1A1 block – inhibitors of human aldehyde dehydrogenase 1A1; P00352; Purified ALDH1A1, NADH fluorescence, propionaldehyde substrate; Potency, µM (highest dose often 75.3 µM), for the others: at the highest dose activity, negative = inhibition, usual class: inhibitors; 7.3% of 220,000 active; AID 1030;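 also: potency is read from the fitted curve at half-maximal effect; plate controls were no enzyme wells and a reference inhibitor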
IMPase cell inh – IMPase inhibition in cells. AID 901. inhibition (IP1 accumulation), % at 46.1 µM. 120,000 tested, under 10 active. P97697. CHO-M1 cells, IP1 accumulation, HTRF TR-FRET ratio; active = well fitted curve in the direction sought with a large enough effect in the signal ratio, not every such curve was filed as active; inconclusive = small, poorly fitted or top-dose-only effect, or a change in a side signal; inactive = no such curve, though single readings can be large or run the other way; the % refers to the signal ratio;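 also: cells stimulated with carbachol in lithium chloride buffer; plate controls were DMSO basal wells for no effect and reference inhibitor wells for full effect; higher means more IMPase inhibition seen as more IP1 and lower FRET ratio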
Target sequence (P97697 whole entry, looked up): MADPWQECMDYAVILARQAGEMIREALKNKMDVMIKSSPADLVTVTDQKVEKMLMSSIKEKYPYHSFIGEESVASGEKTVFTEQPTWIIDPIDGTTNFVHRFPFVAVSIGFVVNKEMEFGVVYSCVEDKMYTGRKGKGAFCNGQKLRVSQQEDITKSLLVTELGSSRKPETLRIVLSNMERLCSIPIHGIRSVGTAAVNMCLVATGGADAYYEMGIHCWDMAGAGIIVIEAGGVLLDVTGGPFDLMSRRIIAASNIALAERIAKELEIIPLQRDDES
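In this qHTS, compounds (final up to 46 uM) act on CHO-M1 cells that are then activated through the M1 receptor with carbachol, in pH 7.4 buffer containing 50 mM LiCl, for 30 min. IP1 accumulation is quantified by the IP-One immunoassay.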
PNC assembly inh – perinucleolar compartment assembly inhibition | AID 2417 | PC3M PTB-GFP, PNC prevalence imaging, 16 h; active compounds read low | activity change (PNC), negative = inhibition, % at 10 µM | 3.1% of 140,000 active;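 active = readout at or below -70, meaning at least 70% loss of cells showing the perinucleolar compartment, a nuclear body marking cancer cells; inconclusive = readout between -30 and a set limit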;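 also: plate controls were DMSO wells for no effect and camptothecin positive control wells for full effect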
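Read-out is percentage of cells bearing a perinucleolar compartment, from automated 20x imaging of fixed, Hoechst-stained PC3M PTB-GFP cells. Cells were seeded 4 h, then exposed 16 h to compound (23 nl of library stock) in duplicate plates.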
LMNA splice mod – LMNA splicing modulation; Potency, µM (series often up to 46.1 µM), for inactives: top-dose ratio change, negative = inhibition, actives largely listed as inhibitors; AID 1487; 0.01% of 200,000 active; HeLa LMNA splicing GFP/RFP minigene ratio, 48 h; active = well fitted inhibition curve with a large enough effect in the signal ratio, with a control signal flat, not every such curve was filed as active; inconclusive = small, poorly fitted or top-dose-only effect, or effect the other way, or a change in a side signal; the % refers to the signal ratio; also: potency is read from the fitted curve at half-maximal effect
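S3 HeLa stable clones carrying a lamin A-EGFP splicing minigene plus DsRed2 were seeded at 600 cells/well in Opti-MEM with 2% FBS, pin-dosed and incubated 48 h at 37°C. Acumen cytometry (488 nm) gave the GFP/RFP total-intensity ratio.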
KinaseGlo FLuc – counter-screen: inhibitors of Kinase-Glo firefly luciferase | Kinase-Glo luciferase, ATP luminescence, 8 min | Potency, µM (titrated, usually from 38.3 µM), for the others: top-dose activity change, negative = inhibition, hits mostly inhibitors | 0.28% of 200,000 active | AID 1379; active = well fitted inhibition curve with a large enough effect; inconclusive = small, poorly fitted or top-dose-only effect; also: potency is read from the fitted curve at half-maximal effect; nearly all actives have a fitted effect of over 60% in size
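Luminescence was the read-out, taken after 8-minute incubation at ambient temperature. Luciferase turned over luciferin with 10 uM ATP in imidazole pH 7.2 buffer containing KCl, MgCl2, Tween 20 and BSA.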
Numbers without * were called inactive; ? = inconclusive; . = no result shown; [ ] = dose if it differs, or a comment. An excerpt weighted towards active compounds, which were near 10% of everything screened. Unless noted, calls follow the shape of the dose curve; as a rule, active = well fitted inhibition curve with a large enough effect (not every such curve was filed as active); inconclusive = small, poorly fitted or top-dose-only effect, or another doubt; inactive = no such curve, though single readings can be large or run the other way. Unless noted, % is scaled to controls: 0 for no effect and ±100 for the full control effect.

SMILES	HPGD inh	ALDH1A1 block	IMPase cell inh	PNC assembly inh	LMNA splice mod	KinaseGlo FLuc
CCNC(=O)c1cc2ccccc2o1	-4%	10%	.	21	0%	2%
CCCCNC(=O)c1ccc2c(c1)ncn2C1CCCCC1	22µM*	-3%	-2	2	-13%	1%
CCOC(=O)c1c(NC(=O)c2ccccc2N(C)S(=O)(=O)c2ccccc2)sc2c1CCCC2	?	?	-6	46	?	0%
O=c1c(-c2cc(F)cc(F)c2)nc2cncnc2n1Cc1ccc(F)cc1	-17%	?	.	.	.	-4%
COc1ccc(OC)c(NC(=O)c2cc(-c3cc(Cl)ccc3O)n[nH]2)c1	?	-8%	13	-16	?	-1%
CC1CCCCN1CCCNC(=O)c1sc2ncccc2c1-n1cccc1 (stereo not given)	.	.	.	.	6%[46 µM]	.
COc1ccc(NS(=O)(=O)c2ccc(N3CCCC3)c(NC(=S)Nc3cccc(C)c3C)c2)cc1	13µM*	8.9µM*	.	?	?	3%
CC(C)C(=O)Nc1ccc(C(=O)N2CCCCCC2)cc1	2µM*	0%	3	-2	6%	-4%
C[C@@]12CC[C@@H]3[C@H](CCC4=CC(=O)CC[C@]43C)[C@@H]1CC[C@@H]2C(=O)Cn1cnc2c(=S)nc[nH]c21	0%	-1%[13.5 µM]	.	.	.	-3%[7.66 µM]
O=C(NCc1cccnc1)c1ccc(-c2ccc(Cl)cc2)o1	.	?	.	.	?	-4%
CN(Cc1ccccc1)C(=S)NC(=O)c1ccc(-c2ccccc2)cc1	14µM*	?	3	?	-4%	-1%
CCOC(=O)c1cccc(NC(=O)CSc2nc3ccccc3c(=O)n2CCOC)c1	-12%	8%	10	?	-8%	-2%
Clc1ccc(SCCCCN2CCOCC2)cc1	-3%	-1%	.	7	3%	-2%
CC1CCc2nc3ncn(Cc4ccccc4F)c(=O)c3cc2C1 (stereo not given)	.	.	.	.	-1%[46 µM]	.
CCC(=O)N1CCc2cc(S(=O)(=O)NC(Cc3ccccc3)C(=O)NC3CCCCC3)ccc21 (stereo not given)	-9%	2%	.	69	3%	4%
CCCn1c(C(O)c2ccc3c(c2)OCO3)nc2ccccc21 (stereo not given)	-7%	-3%	9	-100*	11%	11%
O=C1C2C3C=CC(C3)C2C(=O)N1CCc1ccccc1 (stereo not given)	-23%	11µM*	-2	13	13%	-1%
CSc1nc2ccc(S(=O)(=O)NC3CCCCC3)cc2s1	16µM*	?	2	3	?	-2%
Cc1c(C(=O)N2CCc3ccccc3C2)sc2nc(-c3ccccc3)cn12	7.1µM*	?	9	15	?	-3%
CC1CCCCN1C(=O)c1cnn2c(C(F)(F)F)cc(-c3ccco3)nc12 (stereo not given)	7.1µM*	-5%	-17	1	8%	1%
COC(=O)/C(=C/c1c[nH]c2ccccc12)[N+](=O)[O-]	.	?	0	-27	-4%	.
Brc1nc(Br)n(Cc2ccccc2)n1	.	8%	.	.	?	-1%
COc1ccc(N/C=C2/Sc3ccccc3NC2=O)cc1	.	4µM*	.	.	.	-5%
O=C(COC(=O)C1CCC1)NCc1ccccc1Cl	8.9µM*	?	7	40	3%	-5%
O=C(c1cccc(F)c1)N1CCC2(CCCN(c3cccc(-c4ccccc4)c3)C2)CC1	-14%	11µM*	.	.	.	0%
SMILES	HPGD inh	ALDH1A1 block	IMPase cell inh	PNC assembly inh	LMNA splice mod	KinaseGlo FLuc
CCn1c(C(=O)NCc2ccccn2)cc2sccc21	18µM*	6%	8	0	-7%	-1%
O[C@@H](CNC[C@H](O)c1ccccc1)c1ccccc1	-12%	6%	-1	-100*	1%	2%
COc1ccc(-n2c(Cc3cccn3C)nnc2SCC(=O)Nc2nccs2)cc1	0%	?	-4	-114*	-7%	-1%
CC(C)C(=O)NS(=O)(=O)c1ccc(N)cc1	-1%	?	-7	?	2%	-3%
CCCN1CC23C=CC(O2)C(C(=O)O)C3C1=O (stereo not given)	-10%	8%	-10	-4	-7%	2%
CCCCSCCCNC(=O)C1CCC(CNS(=O)(=O)c2c(C)cc(C)cc2C)CC1 (stereo not given)	.	.	.	.	-22%[46 µM]	.
O=C(COC(=O)c1cc[n+]([O-])cc1)Nc1cccc(Cl)c1Cl	.	-7%	.	.	?	-1%
Cc1ccc(CNC(=O)c2c(-c3ccccc3F)noc2C)o1	.	.	.	.	10%[46 µM]	.
C=CCn1c(C)cc(C(=O)COC(=O)c2ccc3c(c2)NC(=O)CS3)c1C	22µM*	?	.	-81*	3%	-1%
N#Cc1c(-c2ccccc2)cc(-c2ccccc2)nc1SCC(O)CS(=O)(=O)Cc1ccccc1 (stereo not given)	.	.	3	.	.	.
N/C(Cc1ccc(Cl)cc1Cl)=N\OC(=O)Cc1cccs1	-26%	4%	.	-124*	?	-3%
CCc1sc(Nc2cccc(C)c2C)nc1-c1cc2cccc(OC)c2oc1=O	.	.	.	.	16%[46 µM]	.
Cc1cn(CC[C@H](N)C(=O)O)c(=O)[nH]c1=O	-4%	-7%[13.5 µM]	.	.	.	-2%[7.66 µM]
N#CC1=C(N)C2=CCCC[C@H]2[C@H](c2ccc(Br)cc2)C1(C#N)C#N	-25%	13µM*	-4	31	?	1%
CCCNC(=O)CNC(=S)N(Cc1ccccc1F)C1CCCCC1	.	10µM*	.	.	1%[46 µM]	0%
CCNC(=O)c1sc(=S)n(CC)c1N	18µM*	?	-2	32	8%	-1%
CCS(=O)(=O)N1CCN(C(=O)c2ccc(-c3ccccc3)cc2)CC1	-9%	-9%	1	-25	?	-4%
CC#CCOC(=O)C1=CCCN(C)C1	3%	1%	9	.	.	0%
CC(NC(=O)CSc1nnc(CC(=O)Nc2ccc(Cl)c(Cl)c2)n1C)c1ccccc1 (stereo not given)	28µM*	?	-11	-12	5%	0%
Cc1ccccc1CSc1nnc2[nH]c(=O)cc(C)n12	.	.	.	.	9%[46 µM]	.
O=C(/C(=N/N=C/c1ccc(O)c(O)c1O)c1ccccc1)c1ccccc1	2µM*	6%	.	-21	?	-5%
COc1ccc(CNc2ccnc(-c3c(C)noc3C)n2)c(OC)c1	.	-12%	.	.	?	.
O=C(Oc1ccc(C(=S)N2CCOCC2)cc1)c1ccccc1	.	-2%	.	.	23%[46 µM]	-3%
CCOC(=O)C1(Cc2ccccc2Cl)CCN(S(C)(=O)=O)CC1	.	10µM*	.	.	1%[46 µM]	3%
